Test [1] in a line: A CellTox Green Cytotoxicity Assay to monitor cytotoxicity in HEK293 cells - 32 hour (AID 1224881). Further: nearly all actives have a fitted effect of over 40% in size. Further: potency means the concentration at half of the fitted maximal effect. The gist of the method: (§1)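 HEK293 cells, 600/well, were preincubated 5 hours and then exposed to compounds at 37 C for up to 40 hours. A cell-impermeant cyanine dye staining dead-cell DNA was read by fluorescence at 0, 8, 16, 24, 32 and 40 h time points.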
Test [2] in a line: A CellTox Green Cytotoxicity Assay to monitor cytotoxicity in HepG2 cells - 0 hour (AID 1224882). Further: nearly all actives have a fitted effect of over 35% in size. In outline: (§2)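 HepG2 cells, 600/well, preincubated 5 h with CellTox Green dye, then exposed to Tox21 compounds in DMSO at 37 C for up to 40 h. Dead-cell DNA fluorescence read at the indicated time point.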
Test [3] is described as follows: A CellTox Green Cytotoxicity Assay to monitor cytotoxicity in HepG2 cells - 32 hour (AID 1224883). Further: nearly all actives have a fitted effect of over 50% in size. Further: potency means the concentration at half of the fitted maximal effect. The gist of the method:
as §2

Test [4] in a line: A CellTox Green Cytotoxicity Assay to monitor cytotoxicity in HEK293 cells - 8 hour (AID 1224884). Further: nearly all actives have a fitted effect of over 35% in size. Further: potency means the concentration at half of the fitted maximal effect. The gist of the method: as §1
Test [5] in a line: qHTS RealTime-Glo MT Cell Viability Assay in HepG2 cells - 16 hour (AID 1224885). Further: nearly all actives have a fitted effect of over 50% in size. Further: potency means the concentration at half of the fitted maximal effect. In outline:
(§3)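 HepG2 cells were seeded at 600 cells/well together with NanoLuc luciferase and a cell-permeant prosubstrate, preincubated 5 h at 37 C/5% CO2, then pin-dosed with compounds in DMSO. Nonlytic luminescence from viable cells was read at each time point.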
A general note: qHTS replaces the single test concentration by a dilution series.

A short description of test [6]: qHTS RealTime-Glo MT Cell Viability Assay in HEK293 cells - 24 hour (AID 1224886). Further: nearly all actives have a fitted effect of over 50% in size. Further: potency means the concentration at half of the fitted maximal effect. In outline: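 HEK293 cells were seeded at 600 cells/well together with NanoLuc luciferase and cell-permeant prosubstrate, preincubated 5 h at 37 C/5% CO2, then given compound in DMSO by pintool. Luminescence from viable-cell prosubstrate reduction was read repeatedly over 40 h.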
The nature of test [7]: qHTS RealTime-Glo MT Cell Viability Assay in HEK293 cells - 8 hour (AID 1224887). Further: nearly all actives have a fitted effect of over 50% in size. Further: potency means the concentration at half of the fitted maximal effect. In outline:
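600 cells/well were plated with the nonlytic NanoLuc/prosubstrate reagent, pre-incubated 5 h, then given 23 nL of compound in DMSO. Incubation at 37 C for 40 h, with luminescence from viable-cell-reduced substrate read repeatedly from 0 h.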

Test [8] is described as follows: A CellTox Green Cytotoxicity Assay to monitor cytotoxicity in HEK293 cells - 16 hour (AID 1224888). Further: nearly all actives have a fitted effect of over 35% in size. Further: potency means the concentration at half of the fitted maximal effect. The gist of the method:
as §1

Test [9] can be described thus: qHTS RealTime-Glo MT Cell Viability Assay in HepG2 cells - 0 hour (AID 1224889). Further: nearly all actives have a fitted effect of over 50% in size. In outline:
as §3

Test [10] is described as follows: A CellTox Green Cytotoxicity Assay to monitor cytotoxicity in HepG2 cells - 8 hour (AID 1224890). Further: nearly all actives have a fitted effect of over 45% in size. Further: potency means the concentration at half of the fitted maximal effect. In outline: as §2

For 24 molecules, Potency and outcome results are on record in PubChem BioAssay (Tox21).

SMILES strings stand for the structures. Values joined by “and” are separate entries in the source; they are usually repeats but may differ in a detail not shown here. Equal values may be shown once. Records with an inconclusive call do not appear. Active and inactive are the calls of the source. The call rests on the fitted dose curve; in most records, active means well fitted curve in the direction sought with a large enough effect in the repeat runs; inconclusive means weak or mixed curves; inactive means no such curve, though single readings can be large; an effect the other way counts as inactive or inconclusive.

Consider `O=C1NC(=O)C(=O)C(=O)N1`, for which the Potency entry in [1], in test [2], in [3], in test [4], in test [5] and in test [6] was “inactive” throughout. In addition, the Potency result in [7], in test [8] and in test [10] was “inactive” each time. Besides, the molecule was classed as inactive in [9].

As for `OCCSSCCO`, the Potency result in test [1], in test [2], in [3], in [4], in test [5] and in test [6] was “inactive” each time. The Potency entry in [7], in test [8] and in [10] was “inactive” throughout. Also, the result in test [9] was inactive.

As for `N#CC(C#N)=C(C#N)C#N`, the Potency result in test [1], in test [2], in test [3], in test [4], in test [5] and in test [6] was “inactive” throughout. Besides, the Potency entry in test [7], in test [8] and in [10] was “inactive” each time. Also, the molecule was called inactive in test [9].

Consider `CC(C)OC(=O)Cc1ccccc1`, for which the Potency entry in [1], in [2], in test [3], in [4], in test [5] and in [6] was “inactive” throughout. The Potency entry in test [7], in [8] and in test [10] was “inactive” in each case. Further, in test [9], the outcome was inactive.

As for `Oc1cccc(Cl)c1`, the Potency entry in test [1], in test [2], in test [3], in test [4], in [5] and in test [6] was “inactive” throughout. The Potency entry in [7], in test [8] and in [10] was “inactive” throughout. Besides, the outcome in test [9] was inactive.

Regarding `CC(=O)NNc1ccccc1`, the Potency result in test [1], in [2], in test [3], in test [4], in test [5] and in test [6] was “inactive” in each case. Moreover, the Potency entry in test [7], in [8] and in test [10] was “inactive” in each case. Moreover, the outcome in [9] was inactive.

Regarding `C[N+](C)(C)CC1CO1` (stereo not given), the Potency entry in test [1], in [2], in test [3], in [4], in test [5] and in test [6] was “inactive” in each case. Also, the Potency entry in test [7], in test [8] and in test [10] was “inactive” each time. Also, the result in test [9] was inactive.

Consider `Cc1ncc(C[n+]2csc(CCO)c2C)c(N)n1`, for which the Potency result in [1], in test [2], in test [3], in test [4], in test [5] and in [6] was “inactive” each time. Besides, the Potency result in test [7], in test [8] and in [10] was “inactive” in each case. Moreover, the molecule was called inactive in test [9].

With `COC(=O)C1(O)c2ccccc2-c2ccccc21`, the Potency result in test [1], in test [2], in [3], in test [4], in test [5] and in [6] was “inactive” throughout. The Potency entry in test [7], in test [8] and in test [10] was “inactive” throughout. In addition, the molecule was called inactive in test [9].

Take `N#CC1(N=NC2(C#N)CCCCC2)CCCCC1`: the Potency result in test [1], in test [2], in test [3], in test [4], in [5] and in test [6] was “inactive” in each case. The Potency entry in test [7], in test [8] and in [10] was “inactive” each time. For the same molecule, the molecule was called inactive in test [9].

In the case of `CCOC(=O)NC(O)C(Cl)(Cl)Cl` (stereo not given), the Potency result in test [1], in test [2], in test [3], in test [4], in test [5] and in test [6] was “inactive” throughout. Moreover, the Potency result in test [7], in test [8] and in [10] was “inactive” each time. Also, the call in test [9] was inactive.

As for `O=C(NCNC(=O)NC1C(=O)NC(=O)N1CO)NC1C(=O)NC(=O)N1CO` (stereo not given), the Potency entry in test [1], in [2], in test [3], in test [4], in [5] and in test [6] was “inactive” in each case. Also, the Potency entry in [7], in test [8] and in test [10] was “inactive” in each case. In addition, the result in test [9] was inactive.

Regarding `Cc1cccc(C)c1NC1=NCCCS1`, the Potency result in test [1], in test [2], in test [3], in test [4], in test [5] and in test [6] was “inactive” throughout. In addition, the Potency result in test [7], in [8] and in [10] was “inactive” in each case. Further, in [9], the molecule was called inactive.

With `CCC1(C2=NCCN2)Cc2ccccc2O1` (stereo not given), the Potency entry in [1], in test [2], in test [3], in test [4], in [5] and in [6] was “inactive” throughout. For the same molecule, the Potency result in test [7], in test [8] and in [10] was “inactive” in each case. Further, the molecule was called inactive in test [9].

Consider `COC(=O)Cc1ccccc1`, for which the Potency entry in [1], in test [2], in [3], in test [4], in test [5] and in test [6] was “inactive” throughout. The Potency entry in [7], in test [8] and in test [10] was “inactive” throughout. Besides, the molecule was classed as inactive in test [9].

For the molecule `CCCCC1C(=O)NC(=O)N(C2CCCCC2)C1=O` (stereo not given), the Potency entry in test [1], in test [2], in test [3], in [4], in test [5] and in [6] was “inactive” in each case. Further, the Potency result in [7], in test [8] and in test [10] was “inactive” in each case. Besides, the molecule was called inactive in test [9].

For the molecule `CN1C(=O)CN=C(c2ccccc2)c2cc([N+](=O)[O-])ccc21`, the Potency entry in test [1], in test [2], in test [3], in [4], in [5] and in [6] was “inactive” in each case. Moreover, the Potency result in test [7], in test [8] and in test [10] was “inactive” each time. In addition, the molecule was classed as inactive in test [9].

As for `O=C(O)CCCOc1ccc(Cl)cc1Cl`, the Potency entry in test [1], in test [2], in test [3], in test [4], in [5] and in test [6] was “inactive” each time. Moreover, the Potency entry in [7], in [8] and in [10] was “inactive” throughout. In addition, the molecule was classed as inactive in test [9].

For `Cc1nnc(-c2ccccc2)c(=O)n1N`, the Potency entry in [1], in [2], in test [3], in test [4], in test [5] and in [6] was “inactive” in each case. In addition, the Potency result in test [7], in [8] and in [10] was “inactive” in each case. Besides, the outcome in test [9] was inactive.

Turning to `CCCCCCCCCCCC[N+](C)(C)CCOc1ccccc1`, the Potency in test [1] was 17.4 µM (active) and 23.9 µM (active); in [3] it was 13.8 µM (active) and 8.49 µM (active); in test [4] it was 24.6 µM (active); in test [5] it was 43.7 µM (active) and 21.3 µM (active); in test [6] it was 11 µM (active) and 10.7 µM (active); in [7], 43.7 µM (active) and 23.9 µM (active). In addition, the Potency in test [8] was 21.9 µM (active) and 23.9 µM (active); in test [10] it was 55 µM (active) and 26.8 µM (active). In addition, the Potency entry in test [2] was “inactive”. For the same molecule, the outcome in [9] was inactive.

In the case of `NC(=S)c1c(Cl)cccc1Cl`, the Potency result in test [1], in test [2], in test [3], in test [4], in test [5] and in test [6] was “inactive” each time. For the same molecule, the Potency entry in test [7], in [8] and in test [10] was “inactive” throughout. Besides, the molecule was called inactive in test [9].

For the molecule `C=CCOCC1CO1` (stereo not given), the Potency entry in [1], in test [2], in test [3], in [4], in [5] and in test [6] was “inactive” each time. Besides, the Potency entry in test [7], in test [8] and in test [10] was “inactive” each time. In addition, the molecule was called inactive in test [9].

In the case of `CCC1CCC(=O)O1` (stereo not given), the Potency entry in [1], in test [2], in test [3], in test [4], in test [5] and in test [6] was “inactive” each time. In addition, the Potency entry in test [7], in [8] and in [10] was “inactive” in each case. In addition, the result in test [9] was inactive.

As for `O=S(=O)(Cl)Cl`, the Potency result in test [1], in [2], in test [3], in [4], in [5] and in test [6] was “inactive” each time. In addition, the Potency entry in test [7], in [8] and in test [10] was “inactive” in each case. Also, in test [9], the result was inactive.
